Assay [1] is described as follows: Cytotoxicity counterscreen for inhibitors of SARS-CoV-2 cell entry (AID 1645845). Note: nearly all actives have a fitted effect of over 50% in size. The essentials: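 Counterscreen run in the same HEK293-ACE2 line as the pseudotyped-particle entry assay, without particles. Viability after 48 h at 37 C was read as ATP luminescence, scaled between cell-containing and cell-free wells.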
The target of assay [2] is Cytochrome P450 2D6 (Homo sapiens) (UniProt P10635). Description: Cytochrome P450 family 2 subfamily D member 6 (CYP2D6) small molecule antagonists: luciferase biochemical (cell-free) qHTS assay (AID 1645840; active = well fitted curve in the direction sought with a large enough effect in the repeat runs; an effect the other way counts as inactive or inconclusive; note: nearly all actives have a fitted effect of over 55% in size; note: potency is the fitted concentration of half-maximal effect; for activity change, negative = inhibition: % is set by controls: 0 for no effect and ±100 for the full control effect). The essentials:
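P450-Glo CYP2D6 system: proluciferin substrate converted by enzyme to luciferin, read by luminescence proportional to activity. Enzyme-substrate mix with compound 10 min at room temperature, then NADPH regeneration 1 h before detection reagent.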
In general terms: Quantitative high-throughput screening tests each substance at several concentrations.

The target of assay [3] is Cytochrome P450 2C9 (Homo sapiens) (UniProt P11712). Description: Cytochrome P450 family 2 subfamily C member 9 (CYP2C9) small molecule antagonists: luciferase biochemical (cell-free) qHTS assay (AID 1645842; active = well fitted curve in the direction sought with a large enough effect in the repeat runs; an effect the other way counts as inactive or inconclusive; note: nearly all actives have a fitted effect of over 55% in size; note: potency is the fitted concentration of half-maximal effect; for activity change, negative = inhibition: % is set by controls: 0 for no effect and ±100 for the full control effect). The essentials: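 P450-Glo CYP2C9 system: proluciferin substrate with enzyme in mix containing 0.4% BSA, 10 min at room temperature, then NADPH regeneration solution added and incubated 1 h at 37C. Detection reagent stopped reaction; luminescence read after 20 min as RLU.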
Sequence of Cytochrome P450 2C9 (Homo sapiens) (P11712 whole entry, looked up): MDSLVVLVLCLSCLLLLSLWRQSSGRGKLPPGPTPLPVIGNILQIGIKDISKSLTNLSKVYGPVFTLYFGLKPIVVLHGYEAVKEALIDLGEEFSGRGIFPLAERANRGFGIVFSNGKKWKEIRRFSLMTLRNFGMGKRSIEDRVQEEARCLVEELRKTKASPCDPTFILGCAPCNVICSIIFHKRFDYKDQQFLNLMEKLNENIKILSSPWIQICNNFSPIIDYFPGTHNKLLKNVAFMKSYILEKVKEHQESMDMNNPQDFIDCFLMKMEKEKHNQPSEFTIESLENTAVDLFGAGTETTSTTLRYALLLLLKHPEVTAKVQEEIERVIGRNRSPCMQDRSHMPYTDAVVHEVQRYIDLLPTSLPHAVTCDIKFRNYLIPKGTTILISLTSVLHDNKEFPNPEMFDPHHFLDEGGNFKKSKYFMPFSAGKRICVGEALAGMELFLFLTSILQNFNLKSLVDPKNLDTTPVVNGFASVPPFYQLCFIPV

Assay [4] can be described thus: A High-Content qHTS Against Drug Library for the Identification of Small Molecules that Inhibit DYT1 Early Onset Primary Dystonia-Associated Cell Pathology (AID 1645839). The essentials:
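Cells were seeded and left for 24 h, then dosed with compound alongside tetracycline induction of mutant EGFP-TorsinA. They were incubated for 48 h, fixed in 4% paraformaldehyde, permeabilized and imaged for mislocalization (%pathology) and cell count.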

Assay [5] in a line: Primary qHTS to identify inhibitors of SARS-CoV-2 cell entry (AID 1645846). Note: nearly all actives have a fitted effect of over 45% in size. Note: potency is the fitted concentration of half-maximal effect. Particulars: activity change, negative = inhibition: at 57.1 µM (top of the series) unless noted. The essentials: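 Using luciferase-reporting pseudoviruses carrying Wuhan-Hu-1 spike, the screen tracks entry into stably ACE2-expressing cells over 48 hr. Activity is expressed relative to spike particles versus particles lacking any fusion protein.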

Assay [6] deals with Cytochrome P450 3A4 (Homo sapiens) (UniProt P08684). Description: Cytochrome P450 family 3 subfamily A member 4 (CYP3A4) small molecule antagonists: luciferase qHTS assay (AID 1645841; active = well fitted curve in the direction sought with a large enough effect in the repeat runs; an effect the other way counts as inactive or inconclusive; note: nearly all actives have a fitted effect of over 45% in size). The essentials:
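P450-Glo CYP3A4 enzyme with proluciferin substrate preincubated 10 min with compound at room temperature, then NADPH regeneration 1 h. Luciferin detection reagent added for 20 min; luminescence recorded. Ketoconazole positive control.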

SMILES strings stand for the structures. Records with an inconclusive call do not appear. Active and inactive are the calls of the source. Unless noted, calls come from the whole dose curve.

Sequence of Cytochrome P450 2D6 (Homo sapiens) (P10635 whole entry, looked up): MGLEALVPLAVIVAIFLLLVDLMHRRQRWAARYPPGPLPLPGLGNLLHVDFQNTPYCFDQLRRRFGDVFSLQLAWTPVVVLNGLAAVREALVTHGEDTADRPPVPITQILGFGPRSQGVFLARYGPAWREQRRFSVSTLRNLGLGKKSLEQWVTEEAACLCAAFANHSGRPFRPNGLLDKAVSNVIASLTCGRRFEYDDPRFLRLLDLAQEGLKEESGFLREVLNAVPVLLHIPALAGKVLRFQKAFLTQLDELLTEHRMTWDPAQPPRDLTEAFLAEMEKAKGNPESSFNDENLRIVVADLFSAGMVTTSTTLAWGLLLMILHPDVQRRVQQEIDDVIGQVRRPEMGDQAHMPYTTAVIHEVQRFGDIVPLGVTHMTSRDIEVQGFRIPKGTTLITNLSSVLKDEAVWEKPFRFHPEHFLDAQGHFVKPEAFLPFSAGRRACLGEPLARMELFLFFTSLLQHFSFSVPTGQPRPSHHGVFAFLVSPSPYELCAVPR
Sequence of Cytochrome P450 3A4 (Homo sapiens) (P08684 whole entry, looked up): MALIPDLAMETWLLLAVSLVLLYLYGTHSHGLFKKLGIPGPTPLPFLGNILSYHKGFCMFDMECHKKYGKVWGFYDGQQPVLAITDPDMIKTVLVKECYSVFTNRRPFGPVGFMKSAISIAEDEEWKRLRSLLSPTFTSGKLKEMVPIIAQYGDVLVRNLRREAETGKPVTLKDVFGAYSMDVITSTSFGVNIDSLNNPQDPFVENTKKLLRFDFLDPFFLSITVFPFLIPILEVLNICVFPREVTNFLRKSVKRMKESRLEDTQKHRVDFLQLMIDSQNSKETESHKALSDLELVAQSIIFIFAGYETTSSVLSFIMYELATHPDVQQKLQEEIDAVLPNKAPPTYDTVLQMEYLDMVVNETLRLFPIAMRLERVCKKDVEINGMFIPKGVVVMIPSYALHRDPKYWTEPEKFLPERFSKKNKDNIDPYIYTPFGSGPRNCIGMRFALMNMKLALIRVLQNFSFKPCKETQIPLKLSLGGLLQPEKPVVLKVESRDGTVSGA

`CNC(=O)c1cc(Oc2ccc(NC(=O)Nc3cc(C(C)(C)C)nn3-c3ccc4ncccc4c3)c(F)c2)ccn1`: the Potency result in assay [1] was “inactive”.
The same measure, in the same setting: next, `CC(=O)NCCC(=O)N[C@@H](CCC(N)=O)C(=O)N[C@@H](CO)C(=O)N[C@@H](CCC(N)=O)C(=O)N[C@@H](CCC(N)=O)C(=O)N[C@H](C(=O)N[C@@H](Cc1ccccc1)C(=O)N[C@]1(C)CCCCCCC=CCCC[C@@](C)(C(=O)N[C@@H](CCC(N)=O)C(=O)N[C@@H](CC(N)=O)C(N)=O)NC(=O)[C@H](CC(C)C)NC(=O)[C@H](CC(C)C)NC(=O)[C@@H](CCCNC(=N)N)NC(=O)[C@H](Cc2c[nH]c3ccccc23)NC(=O)[C@H](CC(C)C)NC(=O)[C@H](CC(N)=O)NC1=O)[C@H](C)O`: “inactive”.
For the molecule `COc1ccc(C(c2ccc(OC)cc2)C(Cl)(Cl)Cl)cc1`, the Potency entry in assay [2] was “inactive”. Moreover, the Potency in assay [3] was 1.49 µM (active).
`Cc1ccc(Cl)c(O)c1`: the Potency result in assay [4], in assay [2] and in assay [3] was “inactive” in each case.
Take `Nc1ccc([N+](=O)[O-])cc1`: the Potency entry in assay [2] and in assay [3] was “inactive” throughout.
As for `CC1(N2CCC(n3c([C@@H]4CCCNC4)nc4ccccc43)CC2)CCCCCCC1`, the Potency entry in assay [3] was “inactive”. Besides, the Potency in assay [5] was 5.01 µM (active).
Consider `CCC1(CCC(C)C)C(=O)NC(=O)NC1=O`, for which the Potency entry in assay [4], in assay [2] and in assay [3] was “inactive” in each case.
`COc1cc(Oc2ccnc3cc(OC)c(OC)cc23)ccc1NC(=O)NC(C)c1nccs1` (centres undefined): in assay [1], the Potency entry was “inactive”.
In the case of `CCOP(=O)(NC(C)C)Oc1ccc(SC)c(C)c1` (centres undefined), the Potency result in assay [4] is “inactive”. In addition, the Potency in assay [2] was 3.88 µM (active); in assay [3] it was 9.47 µM (active).
In the case of `CC[N+]1(CCOC(=O)C(O)(c2ccccc2)c2ccccc2)CCCCC1`, the Potency entry in assay [4], in assay [6], in assay [3] and in assay [1] was “inactive” throughout. Moreover, in assay [5], the activity change, negative = inhibition is -23.2%.
For the molecule `Cc1[nH]nc2ccc(-c3cncc(OC[C@@H](N)Cc4c[nH]c5ccccc45)c3)cc12`, the Potency in assay [2] is 3.79 µM (active); in assay [3], 0.674 µM (active). Besides, the activity change, negative = inhibition in assay [5] is -97.4%.
Take `Cc1ccc(NC(=O)c2cccc(C(C)(C)C#N)c2)cc1Nc1ccc2ncn(C)c(=O)c2c1`: the Potency entry in assay [1] is “inactive”.
With `C=CCC1=C(C)C(OC(=O)C2C(C=C(C)C)C2(C)C)CC1=O` (centres undefined), in assay [4], the Potency entry was “inactive”. Moreover, the Potency in assay [2] is 23.8 µM (active); in assay [3], 5.02 µM (active).
Regarding `CSCC[C@@H](NC(=O)[C@@H](Cc1ccccc1)NC(=O)CNC(=O)CNC(=O)[C@@H](N)Cc1ccc(O)cc1)C(=O)O`, the Potency result in assay [2], in assay [3] and in assay [1] was “inactive” throughout. Further, the activity change, negative = inhibition in assay [5] was -0.623%.
Turning to `O=C(O)COc1ccccc1`, the Potency entry in assay [4], in assay [2], in assay [3], in assay [1] and in assay [5] was “inactive” each time.
With `CCN(CC)CCCCNc1nc2cc(Cl)c(Cl)cc2nc1-c1ccc(-c2cccs2)s1`, in assay [1], the Potency result was “inactive”.
Take `O=C(O)c1ccccn1`: the Potency result in assay [2], in assay [3] and in assay [1] was “inactive” each time. Further, the activity change, negative = inhibition in assay [5] was -3.73%.
As to `CC(O)CN1CCN(CC(=O)[O-])CCN(CC(=O)[O-])CCN(CC(=O)[O-])CC1.[Gd+3]` (centres undefined), the Potency entry in assay [4], in assay [2] and in assay [3] was “inactive” in each case.
Consider `O=[N+]([O-])c1c(Cl)c(Cl)cc(Cl)c1Cl`, for which the Potency entry in assay [4], in assay [2] and in assay [3] was “inactive” in each case.
With `CC(C)(C)C(O)C(Oc1ccc(Cl)cc1)n1cncn1` (centres undefined), in assay [4], the Potency result was “inactive”. Also, the Potency in assay [3] was 21.2 µM (active).
In the case of `CCOCCOC(C)=O`, the Potency entry in assay [4], in assay [2] and in assay [3] was “inactive” throughout.
Take `COc1cccc2cc(-c3nc(C4CCC(C(=O)O)CC4)n4ncnc(N)c34)[nH]c12` (centres undefined): the Potency result in assay [1] is “inactive”.
Same read-out and setting: for `CCOC(CN1C(=O)[C@](CC(=O)Nc2ccc(C)cc2)(NC(=O)Nc2ccc(C)cc2)c2ccccc21)OCC` the value was “inactive”.
With `CO/C=C(/C(=O)OC)c1ccccc1Oc1cc(Oc2ccccc2C#N)ncn1`, the Potency entry in assay [4] is “inactive”. Besides, the Potency is 39.9 µM (active) in assay [2] and 3.66 µM (active) in assay [3].
On to `O=C1C(I)=CC(=C(c2cc(I)c(O)c(I)c2)c2ccccc2C(=O)O)C=C1I`, for which the Potency was 9.77 µM (active) in assay [2] and 3.09 µM (active) in assay [3].
As for `Cc1cc2c(F)c(Oc3ncnn4cc(OC[C@@H](C)O)c(C)c34)ccc2[nH]1`, the Potency result in assay [1] is “inactive”.
For the molecule `CC(=O)Nc1ccc(OC[C@](C)(O)C(=O)Nc2ccc([N+](=O)[O-])c(C(F)(F)F)c2)cc1`, the Potency in assay [3] is 9.52 µM (active). The Potency result in assay [1] is “inactive”. Also, the activity change, negative = inhibition in assay [5] is 0.0964%.
For the molecule `CC(C)[C@H](CO)Nc1nc(Nc2ccc(C(=O)O)c(Cl)c2)c2ncn(C(C)C)c2n1`, the Potency entry in assay [1] is “inactive”. For the same molecule, the activity change, negative = inhibition in assay [5] is -17.7%.
Taken in the same sequence, the figures for `O=C(O)CCC1CCC(c2cc(F)ccc2F)(S(=O)(=O)c2ccc(Cl)cc2)CC1` (centres undefined) were “inactive” and -2.05%.
As for `Cc1ccc(C(=O)Nc2cccc(C(F)(F)F)c2)cc1-c1ccc2nc(NCCN3CCOCC3)ncc2c1`, in assay [1], the Potency result was “inactive”. Moreover, the Potency in assay [5] is 31.6 µM (active).
Turning to `CC(C)(C)C(O)/C=C/c1ccc2c(c1)OCO2` (centres undefined), in assay [1], the Potency entry was “inactive”. Moreover, the activity change, negative = inhibition in assay [5] is -17.5%.
Taken in the same sequence, the figures for `COc1c(Cl)cc2c([nH]c3cnccc32)c1NC(=O)c1cccnc1C` were “inactive” and -30.2%.
Taken in the same sequence, the figures for `O=C1CCCC2=C1C(c1[nH]ncc1Cl)N=C(Nc1nc3ccccc3o1)N2` (centres undefined) were “inactive” and -4.23%.
Taken in the same sequence, the figures for `CCCCOCCOc1nc(-c2ccc(C(=O)O)c(F)c2)sc1C` were “inactive” and -25.8%.
Consider `Cc1ccnc(NS(=O)(=O)c2ccc(NC(=O)Nc3ccc(S(=O)(=O)Nc4nccc(C)n4)cc3)cc2)n1`, for which, in assay [1], the Potency entry was “inactive”. For the same molecule, the activity change, negative = inhibition in assay [5] is -16.3%.
`Cc1cccc(-c2nn(C(=S)Nc3ccccc3)cc2-c2ccnc3ccccc23)n1`: the Potency entry in assay [1] and in assay [5] was “inactive” in each case.
Turning to `CC(=O)Nc1ccc(O)cc1`, in assay [1], the Potency entry was “inactive”. The activity change, negative = inhibition in assay [5] was -27.9%.
Taken in the same sequence, the figures for `Cc1cc(Nc2nc(N[C@@H](C)c3ncc(F)cn3)ncc2Cl)n[nH]1` were “inactive” and -52.3%.
Turning to `CC(C)(C)NCC(O)c1ccc(O)c(CO)c1` (centres undefined), the Potency result in assay [1] and in assay [5] was “inactive” in each case.
For `Cn1cc(-c2ccc3nnc(C(F)(F)c4ccc5ncccc5c4)n3n2)cn1`, the Potency result in assay [1] and in assay [5] was “inactive” in each case.
Take `COc1cc(Nc2ncc(F)c(Nc3ccc4c(n3)NC(=O)C(C)(C)O4)n2)cc(OC)c1OC`: the Potency result in assay [1] and in assay [5] was “inactive” throughout.

Values taken from PubChem BioAssay (NCATS).
